Test results taken from PubChem BioAssay (NCI).
Compounds without any hit were thinned out: in the full panel of roughly 83,000, 20% have a hit.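 Growth was measured after 48 h exposure to one concentration of compound in 96-well plates. Values under 10 count as active.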 Calls of active or inactive are those of the source.

Legend:
Assay in all cases: NCI-60 one-dose screen, 48 h (100 = growth as untreated, 0 = no growth, -100 = all killed)
NCI-H23 lung = conditions: 10 µM unless noted
NCI-H226 lung = conditions: 10 µM unless noted
NCI-H322M lung = conditions: 10 µM unless noted
HOP-62 NSCLC = conditions: 10 µM unless noted
NCI-H460 lung = conditions: 10 µM unless noted
HOP-92 NSCLC = conditions: 10 µM unless noted
NCI-H522 lung = conditions: 10 µM unless noted
A549/ATCC NSCLC = conditions: 10 µM unless noted
786-0 renal = conditions: 10 µM unless noted
COLO 205 colon = conditions: 10 µM unless noted
DU-145 prostate = conditions: 10 µM unless noted
K-562 leukemia = conditions: 10 µM unless noted
MALME-3M melanoma = conditions: 10 µM unless noted
MDA-MB-231 breast = conditions: 10 µM unless noted
RXF 393 renal = conditions: 10 µM unless noted
SF-268 CNS = conditions: 10 µM unless noted
SF-295 CNS = conditions: 10 µM unless noted
SF-539 CNS = conditions: 10 µM unless noted
UACC-257 melanoma = conditions: 10 µM
M14 melanoma = conditions: 10 µM unless noted

Measured: growth

CC1=C2C(=C[C@@](C)(COS(N)(=O)=O)[C@@H]2O)C(=O)[C@](C)(O)C12CC2
inactive: NCI-H23 lung 23.6% | NCI-H226 lung 85.8% | NCI-H322M lung 74.4% | HOP-62 NSCLC 45.7% | HOP-92 NSCLC 43.8% | NCI-H522 lung 70.5% | A549/ATCC NSCLC 21.2% | 786-0 renal 79.4% | COLO 205 colon 47.7% | DU-145 prostate 15.3% | K-562 leukemia 97.2% | MALME-3M melanoma 88.3% | MDA-MB-231 breast 83% | SF-268 CNS 32.2% | SF-295 CNS 20.5% | SF-539 CNS 64.9% | UACC-257 melanoma 89.3% | M14 melanoma 76.7%
active: NCI-H460 lung 7.04% | RXF 393 renal -30.2%

NS(=O)(=O)c1ccc(Nc2nc(N/N=C/c3ccc([N+](=O)[O-])cc3)nc(Nc3ccccc3)n2)cc1
active: HOP-62 NSCLC 9.49% | NCI-H460 lung 1.55% | RXF 393 renal -5.96% | SF-539 CNS -36.3%
inactive: NCI-H23 lung 12.2% | NCI-H226 lung 59.6% | NCI-H322M lung 39.5% | HOP-92 NSCLC 49.1% | NCI-H522 lung 48.3% | A549/ATCC NSCLC 96.9% | 786-0 renal 10.4% | COLO 205 colon 23.1% | DU-145 prostate 43.6% | K-562 leukemia 20.3% | MALME-3M melanoma 36.9% | MDA-MB-231 breast 45.8% | SF-268 CNS 26.9% | SF-295 CNS 57.1% | UACC-257 melanoma 82.5% | M14 melanoma 13.3%

C=C(C)[C@@H]1CC[C@]2(C(=O)ON)CC[C@]3(C)[C@H](CC[C@@H]4[C@@]5(C)C/C(=C/c6ccc(Br)cc6)C(=O)C(C)(C)[C@@H]5CC[C@]43C)[C@@H]12
inactive: NCI-H23 lung 78.4% | NCI-H226 lung 72.6% | NCI-H322M lung 85.1% | HOP-62 NSCLC 85.9% | NCI-H460 lung 71% | HOP-92 NSCLC 73.6% | NCI-H522 lung 66.8% | A549/ATCC NSCLC 54.8% | 786-0 renal 84.8% | COLO 205 colon 88% | DU-145 prostate 79.2% | K-562 leukemia 46.3% | MALME-3M melanoma 83.2% | MDA-MB-231 breast 80.6% | RXF 393 renal 78.4% | SF-268 CNS 81.1% | SF-295 CNS 74.9% | SF-539 CNS 75.9% | UACC-257 melanoma 81.1% | M14 melanoma 76%

CCOc1ccc2nc(NC(=O)Nc3ccccc3C)sc2c1
inactive: NCI-H23 lung 76.4% | NCI-H226 lung 38.3% | NCI-H322M lung 87% | HOP-62 NSCLC 49% | NCI-H460 lung 42.4% | HOP-92 NSCLC 126% | NCI-H522 lung 32.7% | A549/ATCC NSCLC 54.7% | 786-0 renal 64.9% | COLO 205 colon 49.9% | DU-145 prostate 70.3% | K-562 leukemia 14.6% | MALME-3M melanoma 48.6% | MDA-MB-231 breast 71.2% | RXF 393 renal 49.5% | SF-268 CNS 78.6% | SF-295 CNS 35.2% | SF-539 CNS 57.1% | UACC-257 melanoma 68.4% | M14 melanoma 23.4%

C/C=C/C=C1\C[C@H]2CO[C@H](O2)C1=O
inactive: NCI-H23 lung 93.9% | NCI-H226 lung 94.9% | NCI-H322M lung 93.7% | HOP-62 NSCLC 96.9% | NCI-H460 lung 104% | HOP-92 NSCLC 96.4% | NCI-H522 lung 95.6% | A549/ATCC NSCLC 98.2% | 786-0 renal 102% | COLO 205 colon 117% | DU-145 prostate 106% | K-562 leukemia 56.8% | MALME-3M melanoma 102% | MDA-MB-231 breast 105% | RXF 393 renal 104% | SF-268 CNS 105% | SF-295 CNS 106% | SF-539 CNS 102% | UACC-257 melanoma 90.8% | M14 melanoma 85.4%

Clc1ccccc1/C=C/c1nn2c(-c3ccncc3)nnc2s1
inactive: NCI-H23 lung 99% | NCI-H226 lung 91% | NCI-H322M lung 100% | HOP-62 NSCLC 108% | NCI-H460 lung 102% | HOP-92 NSCLC 103% | NCI-H522 lung 101% | A549/ATCC NSCLC 106% | 786-0 renal 96.9% | COLO 205 colon 115% | DU-145 prostate 103% | MALME-3M melanoma 100% | MDA-MB-231 breast 101% | RXF 393 renal 109% | SF-268 CNS 98.7% | SF-295 CNS 98% | SF-539 CNS 98.3% | UACC-257 melanoma 121% | M14 melanoma 85.7%

C=CCn1c(SCC(=O)Nc2cccc(C(=O)/C=C/c3cccc([N+](=O)[O-])c3)c2)nc2ccccc2c1=O
inactive: NCI-H23 lung 89.3% | NCI-H226 lung 83.6% | NCI-H322M lung 95.4% | HOP-62 NSCLC 108% | NCI-H460 lung 93.4% | HOP-92 NSCLC 82.1% | NCI-H522 lung 89.3% | A549/ATCC NSCLC 94.1% | 786-0 renal 94.8% | COLO 205 colon 117% | DU-145 prostate 94.1% | MALME-3M melanoma 90.1% | MDA-MB-231 breast 90.1% | RXF 393 renal 84.6% | SF-268 CNS 92.5% | SF-295 CNS 93.5% | SF-539 CNS 96.7% | UACC-257 melanoma 99.3% | M14 melanoma 84.2%

CCC(C)[C@H]1OC(=O)[C@H](C(C)C)N(C)C(=O)[C@@H](C(C)C)OC(=O)[C@H](C(C)C)N(C)C(=O)[C@@H](C(C)CC)OC(=O)[C@H](C(C)C)N(C)C1=O (stereo not given in full)
inactive: NCI-H226 lung 19.2% | A549/ATCC NSCLC 12.9% | 786-0 renal 10.4% | DU-145 prostate 22% | RXF 393 renal 17.2% | SF-268 CNS 22.1% | SF-539 CNS 13.8% | M14 melanoma 17.6%
active: NCI-H23 lung 8.83% | NCI-H322M lung 8.61% | HOP-62 NSCLC 8.79% | NCI-H460 lung 9.08% | HOP-92 NSCLC -19.8% | NCI-H522 lung -2.93% | COLO 205 colon -91.8% | K-562 leukemia 8.02% | MALME-3M melanoma 7.55% | MDA-MB-231 breast 2.72% | SF-295 CNS 6.32%

C=CCn1c(SCC(=O)Nc2cccc(C(=O)/C=C/c3ccc(C)cc3)c2)nc2ccccc2c1=O
inactive: NCI-H23 lung 81.3% | NCI-H226 lung 92.6% | NCI-H322M lung 92.1% | HOP-62 NSCLC 113% | NCI-H460 lung 94.8% | HOP-92 NSCLC 103% | NCI-H522 lung 83.8% | A549/ATCC NSCLC 82.3% | 786-0 renal 98.9% | COLO 205 colon 109% | DU-145 prostate 95.9% | MALME-3M melanoma 106% | MDA-MB-231 breast 92.8% | RXF 393 renal 77.7% | SF-268 CNS 90.6% | SF-295 CNS 101% | SF-539 CNS 89.4% | UACC-257 melanoma 96.8%

COc1ccc(C2CC(c3ccc(Nc4nc(NCCO)nc(Nc5ccc(Cl)cc5)n4)cc3)=Nc3c(N)nc(N)nc3N2)cc1 (stereo not given)
inactive: NCI-H23 lung 57.8% | NCI-H226 lung 88.7% | NCI-H322M lung 93.2% | HOP-62 NSCLC 37.4% | NCI-H460 lung 63% | HOP-92 NSCLC 74.6% | NCI-H522 lung 56.1% | A549/ATCC NSCLC 95.1% | 786-0 renal 71% | COLO 205 colon 92.1% | DU-145 prostate 73.1% | MALME-3M melanoma 113% | MDA-MB-231 breast 77.3% | SF-268 CNS 81.6% | SF-295 CNS 82% | SF-539 CNS 84.4% | UACC-257 melanoma 113%
active: K-562 leukemia -10.1%

COc1ccc(-c2cc(-c3cccc4ccccc34)n3c(n2)nc2ccccc23)cc1
inactive: NCI-H23 lung 62.2% | NCI-H226 lung 49.1% | NCI-H322M lung 73.5% | HOP-62 NSCLC 26% | NCI-H460 lung 13.5% | HOP-92 NSCLC 38.4% | NCI-H522 lung 50.3% | A549/ATCC NSCLC 29% | 786-0 renal 36.5% | COLO 205 colon 74% | DU-145 prostate 37.8% | K-562 leukemia 37.2% | MALME-3M melanoma 32.4% | MDA-MB-231 breast 78.2% | SF-268 CNS 46.6% | SF-295 CNS 20.2% | SF-539 CNS 45.7% | UACC-257 melanoma 68.8% | M14 melanoma 52.1%

Cc1occc1-c1nc2s/c(=C\c3cn(-c4ccccc4)nc3-c3ccccc3)c(=O)n2n1
inactive: NCI-H23 lung 88.5% | NCI-H226 lung 97.4% | NCI-H322M lung 107% | HOP-62 NSCLC 118% | NCI-H460 lung 103% | HOP-92 NSCLC 67.8% | NCI-H522 lung 92.3% | A549/ATCC NSCLC 95.7% | 786-0 renal 101% | COLO 205 colon 118% | DU-145 prostate 106% | K-562 leukemia 106% | MALME-3M melanoma 101% | MDA-MB-231 breast 97.8% | SF-268 CNS 101% | SF-295 CNS 101% | SF-539 CNS 91.2% | UACC-257 melanoma 96% | M14 melanoma 100%

CC[C@@](C)(NC(=O)C(C)(C)NC(=O)[C@@H](NC(=O)[C@@H]1CCCN1C(=O)C(C)(C)NC(=O)[C@H](CC(C)C)NC(=O)CNC(=O)C(C)(C)NC(=O)[C@@H](NC(=O)C(C)(C)NC(=O)[C@H](CCC(N)=O)NC(=O)[C@H](C)NC(=O)C(C)(C)NC(=O)[C@H](C)NC(=O)C(C)(C)NC(=O)[C@@H]1CCCN1C(=O)C(C)(C)NC(C)=O)C(C)C)C(C)C)C(=O)N[C@@H](CCC(N)=O)C(=O)N[C@@H](CCC(N)=O)C(=O)N[C@H](CO)Cc1ccccc1
inactive: NCI-H23 lung 14.9% [4.25 µM] | NCI-H226 lung 61.3% [4.25 µM] | NCI-H322M lung 58.4% [4.25 µM] | HOP-62 NSCLC 51.9% [4.25 µM] | NCI-H460 lung 39.4% [4.25 µM] | A549/ATCC NSCLC 50.1% [4.25 µM] | 786-0 renal 77.2% [4.25 µM] | DU-145 prostate 30.9% [4.25 µM] | K-562 leukemia 29.1% [4.25 µM] | MDA-MB-231 breast 32.4% [4.25 µM] | RXF 393 renal 29.1% [4.25 µM] | SF-268 CNS 31.6% [4.25 µM] | SF-295 CNS 86.6% [4.25 µM] | SF-539 CNS 28.7% [4.25 µM] | M14 melanoma 65.9% [4.25 µM]
active: HOP-92 NSCLC -13.3% [4.25 µM] | NCI-H522 lung -1.04% [4.25 µM] | COLO 205 colon -12.5% [4.25 µM] | MALME-3M melanoma -21.3% [4.25 µM]
